Vc quorum ag: quorum light induction in luxS cqsA deficient V. cholerae | 350,000 tested, 0.16% active | activation, % at 18.7 µM | AID 588436 | V. cholerae BH1578 lux reporter, luminescence, 6 h; in the data active = activation mostly above about 9.7%, no sharp cut-off
MazF activator: increases E. coli MazEF RNase cleavage of RNA. FAM/BHQ RNA-DNA oligo cleavage fluorescence, 5 h. activation, % at 20 µM. 350,000 tested, 0.32% active. AID 504720; in the data active = activation above about 50%
Target sequence (P0AE70 whole entry, looked up): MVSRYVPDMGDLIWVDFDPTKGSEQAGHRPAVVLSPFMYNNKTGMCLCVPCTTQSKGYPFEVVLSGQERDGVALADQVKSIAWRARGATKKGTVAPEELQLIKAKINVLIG
PriA SSB inh: K. pneumoniae PriA-SSBct interaction inhibition; inhibition, % at 33 µM; 430,000 tested, 0.6% active; AlphaScreen SSBct-PriA binding, biotinylated peptide; AID 1272365; in the data active = inhibition mostly above about 37%, no sharp cut-off; inactive = mostly below about 20%;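 note: plate controls were negative control peptide for no effect and reference peptide for full effect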
Mtb hypoxia rep: Mtb hypoxia fluorescent reporter inhibition | fluorescence inhibition, % (test concentration not listed) | AID 1159583 | M. tuberculosis hypoxia-regulated fluorescent reporter, fluorescence | 300,000 tested, 0.1% active; in the data active = fluorescence inhibition mostly above about 23%, no sharp cut-off; inactive = mostly below about 17%
The depositor's hits bear a star; i = inactive; · = not tested or not shown; + = active, no number. An excerpt weighted towards active compounds, which were near 0.94% of everything screened.

SMILES	Vc quorum ag	MazF activator	PriA SSB inh	Mtb hypoxia rep
CCOC(=O)N1CCN(Cc2ccc(O)c3ncccc23)CC1	·	-4	88*	1
Cc1cccc(CS(=O)(=O)NCC2CCN(c3nc4ccccc4o3)CC2)c1	·	·	-11	·
COC(=O)c1c(NC(=O)c2nc3ccccc3s2)sc2c1CC(C)(C)NC2(C)C	0	53*	-11	4
FC(F)Sc1ccc(NC(=S)NC(c2ccccc2)c2ccccc2)cc1	0	127*	-14	8
Cc1ccc(-n2ncc3c(=O)[nH]c(SCC(=O)N4CCC(C)CC4)nc32)cc1C	0	12	86*	·
Cc1cc(OC2CCN(C(=O)C3CC(=O)N(c4ccc(C)c(C)c4)C3)CC2)cc(=O)o1 (stereo not drawn)	·	·	5	·
COc1cccc(Nc2nc(-c3ccccc3O)nc3ccccc23)c1	i	75*	-16	-5
CCC(C)/C=C(C)/C=C/C1=CC2=C(Cl)C(=O)C(C)(OC(C)=O)C(=O)C2=CO1 (stereo not drawn)	1	-9	45*	·
O=C(Cc1c[nH]c2ccccc12)N1CCN(c2cc(C(F)(F)F)ncn2)CC1	·	·	-15	·
O=c1[nH]c2c(c(=O)[nH]1)OCN(Cc1ccccc1)C2	-1	10	-10	·
COC(=O)c1ccc(S(=O)(=O)NCCn2ccnc2-c2ncccn2)cc1	·	·	96*	·
Cc1cc(C(=O)N2CC(Oc3cc(C)oc(=O)c3)C2)c(C)o1	·	·	-4	·
N#Cc1nc(-c2cccs2)oc1N1CCN(Cc2ccccc2)CC1	i	-1	41*	4
Cc1ccnc2c(=O)cc[nH]c12	·	·	104*	·
COc1ccc(Nc2nc(NC(C)(C)C)nc(N3CCCC3)n2)c(OC)c1	i	2	44*	-23
O=S(=O)(O)Sc1ccccc1	-5	2	·	·
CC(=O)c1c(C)[nH]c(C(=O)NC2CCSc3c(F)cccc32)c1C (stereo not drawn)	·	·	88*	·
Cc1nsc(C(=O)NCCN(C)C)n1	·	·	3	·
O=C(c1ccc(N2CCOCC2)c([N+](=O)[O-])c1)N1CCN(c2ccccc2)CC1	i	-6	-1	·
CC(C)Oc1ccc(C(=O)Nc2nc(CN3CCc4ccccc4C3)cs2)cc1	·	·	15	·
COc1ccc(N2CCN(C(=O)/C=C/c3ccccc3)CC2)nn1	·	·	-9	·
CC(OC(=O)CCC1CCCC1)C(=O)Nc1ccccc1[N+](=O)[O-] (stereo not drawn)	i	-2	43*	13
O=C(CN1CCN(c2ccc(F)cc2)C1=O)NCCc1ccncc1	·	·	-21	·
Cc1ccc(NC(=O)c2ccc3ccccc3c2)cc1N1CCCC1=O	·	·	9	·
CCOc1ccc(NC=CC(=O)c2ccccc2)c([N+](=O)[O-])c1	·	·	43*	·
SMILES	Vc quorum ag	MazF activator	PriA SSB inh	Mtb hypoxia rep
CCCN1CCCc2cc(CCNC(=O)C(=O)NCC)ccc21	·	·	24	·
CCOC(=O)N1CCCC(Cc2nc(-c3ccccc3F)no2)C1 (stereo not drawn)	·	·	-10	·
O=C(NCc1cccs1)c1cccc(Oc2ccccn2)c1	·	·	-11	·
O=C(NCCn1ccc(-c2ccccn2)n1)[C@H]1CC(=O)N(c2ccccc2)C1	·	·	-4	·
COc1ccc(NC(=O)c2cc3c(CO)cnc(C)c3oc2=Nc2cccc(C)c2)c(OC)c1	20*	3	-6	-2
CN1CCN(C2=CC3=CC(=C(C#N)C#N)CCC3CC2)CC1 (stereo not drawn)	-1	·	-5	-274
COc1cnc(-c2ccccn2)nc1Oc1c(C)cccc1C	i	-2	49*	-2
CCOc1ccc(C2C(C#N)=C(N)N3C(=C2C#N)Sc2ccccc23)cc1 (stereo not drawn)	i	100*	-27	6
Cc1cc(Nc2c(C)n(C)n(-c3ccccc3)c2=O)c2ccccc2n1	i	15	-3	2
O=C1Nc2ccccc2S/C1=C/Nc1cccc(Cl)c1	-1	59*	-8	15
CCCN1CCCc2cc(CCNC(=O)OC)ccc21	·	·	64*	·
Cc1cc(Cl)ccc1OCC(=O)Nc1cccc(S(=O)(=O)NC2=NCCCCC2)c1	-1	1	0	-3
O=C(NCc1cccnc1-c1ccsc1)C1(c2ccccc2)CCOCC1	·	·	-16	·
O=C(CSc1cccc2cccnc12)Nc1cccc(C(F)(F)F)c1	·	·	126*	·
CCN(CC)c1ccc(C=NNc2ccc([N+](=O)[O-])cn2)cc1	3	76*	0	26
Oc1[nH]c2ccc(Br)cc2c1N=Nc1ccc(F)cc1	i	564*	5	6
CN1OC[C@@H]2CN(C(=O)C(C)(C)C)[C@H](c3cccc(N4CCOCC4)c3)C[C@@H]21	i	13	-1	·
O=C(CSc1nc(-c2cccc([N+](=O)[O-])c2)cs1)c1ccc2c(c1)OCCO2	·	·	-2	·
N#Cc1c(N=Cc2cccs2)sc2c1CCCC2	·	·	38*	·
Cc1ccc(N2CC(C(=O)NCCCn3ccnc3)CC2=O)cc1 (stereo not drawn)	i	-8	-6	-2
CC(C)Cn1c(=O)c2sccc2n2c(CCCC(=O)NC3CCN(Cc4ccccc4)CC3)nnc12	-4	5	-9	6
Oc1[nH]c2ccccc2c1N=Nc1ccccc1	i	158*	-5	-5
Oc1ccc(F)c2cccnc12	0	-24	81*	7
COc1ccc(NC(=O)CSc2nc3nc(C)cc(C)c3c(=O)[nH]2)cc1OC	i	-13	3	-3
CCOC(=O)c1cnc(SCC(=O)N2CCc3ccccc32)nc1N	-1	68*	9	10
SMILES	Vc quorum ag	MazF activator	PriA SSB inh	Mtb hypoxia rep
O=S(=O)(NCCn1ccnc1-c1ncccn1)c1ccc(Cl)s1	·	·	44*	·
CCOc1ncccc1C(=O)Nc1ccc2c(c1)CCCN2S(=O)(=O)CC	·	·	38*	·
Nc1nc(C2C(=O)CCCC2=O)cs1	0	-12	58*	-1
O=C1COCC(c2ccccc2)N1 (stereo not drawn)	·	·	-11	·
O=[N+]([O-])c1nn(-c2cccc(Cl)c2)n(O)c1=NC1CCCCC1	·	·	90*	·
O=C(COc1ccc(Cl)cc1Cl)Nc1sc2c(c1-c1nc3ccccc3s1)CCN(Cc1ccccc1)C2	·	·	-10	·
Cc1nc(C(=O)NCc2cnn3c2CCCC3)cs1	·	·	-24	·
COc1ccc2cc(C(=O)N3CCN(c4cc5c(nn4)CCCC5)CC3)[nH]c2c1	·	·	-28	·
COc1ccc(C2CCCCN(C(=O)CCSc3ccccc3)C2)cc1 (stereo not drawn)	·	·	-11	·
CC(=O)NC(c1ccco1)c1cc(F)c2cccnc2c1O (stereo not drawn)	i	7	73*	9
O=C(CCc1ccccc1)Nc1ccc2c(c1)N(C(=O)C1CC1)CC2	·	·	2	·
Cc1nn([C@H]2CCS(=O)(=O)C2)c(C)c1N1CCN(CC(=O)Nc2cccnc2)CC1	·	·	-6	·
